The source of these data is PubChem BioAssay (NCI).

This is part of a sample that, as a whole, favours compounds with a hit. Of some 83,000 tested, about 20% had one in any assay.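 Single-dose data. Exposure time 48 hours. Values below 10 considered active.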 A number with no mark means an inactive call. The source made the active and inactive calls.

The test system of the assay is HCT-116 colon. In words: NCI-60 one-dose screen, 48 h (100 = growth as untreated, 0 = no growth, -100 = all killed). The settings on record: 10 µM unless noted. The protocol:
Growth inhibition of the HCT-116 human tumor cell line is measured as a screen for anti-cancer activity. Cells are grown in 96 well plates and exposed to the test compound for 48 hours. Compounds are tested at a single concentration, which is 10^-5 M for most compounds. The reported endpoint is percent growth (GI% or GIPRCNT), where numbers from 0 - 100% represent growth inhibition, and numbers from -100% - 0 represent cell death. For example, a value of 40 represents 60% growth inhibition. A value of 0 means no net growth occurred over the course of the experiment. A value of -40 indicates 40% of cells at the beginning of the experiment died by the end of the experiment. A value of -100 means all cells are dead at the end of the experiment.
NCI-60 Human Tumor Cell Lines Screen was performed using the standard one-dose NCI protocol, which is described in more detail at https://dtp.cancer.gov/discovery_development/nci-60/default.htm.
Compounds with GIPRCNT values below 10 were considered active. Activity score was based on GIPRCNT using the following formula: […]
Score is 0 for GIPRCNT values of 100 or above, 50 for GIPRCNT values of 0, and 100 for GIPRCNT values of -100.
On to `O=C(NCc1ccco1)Nc1cccc2c(NC(=O)NCc3ccco3)cccc12`, for which the growth is 15% [100 µM]. In the case of `COC1CC(OC(=O)c2ccc([N+](=O)[O-])cc2)C(COC(=O)c2ccc([N+](=O)[O-])cc2)O1` (stereo not given) it was 105%. Consider `CCCCCCCCCCCCCCCCOc1ccccc1NC(=O)CC(C)=O`, for which the growth was 97.5%. As for `COC1OC(C(COC(C)=O)OC(C)=O)C(OC(C)=O)C(OC(C)=O)C1OC(C)=O` (stereo not given), the growth was 106%.

For the compound `CN(C)CCOC(=O)Nc1ccc(Cc2ccc(NC(=O)OCCN(C)C)cc2)cc1`, the growth was 36.5% [100 µM]. In the case of `Cc1cccc(-[n+]2noc(N)n2)c1` it was 82.2%; in that of `Cc1ccc(NCN2C(=O)c3ccccc3C2=O)c(C)n1`, 101%; in that of `CCOC(=O)c1ccc(NC(C)=O)o1`, 101%.

Regarding `Cc1ccc(C)c(CN(C)C)c1O`, the growth is 112%. In the case of `O=S(Cc1ccccc1)/C(=C/NC(=S)Nc1cc(Cl)ccc1Cl)c1ccccc1` (stereo not given), the growth is 109%. Consider `N=C(N)c1nn(C2OC(CO)C(O)C2O)c2nc[nH]c(=O)c12` (stereo not given), for which the growth is -80.3% (active). Regarding `COc1ccc(/C=N/NC(=O)COCC(=O)N/N=C/c2ccc(OC)cc2)cc1`, the growth is 111%. In the case of `Cc1cc(CC(=O)NCCO)n(CCO)c(=O)c1`, the growth is 97.5%. For the compound `O=C(O)Cc1ccc(Cl)cc1`, the growth is 77.4%.

As for `C[n+]1cc2cc3c(cc2c2ccccc21)OCO3`, the growth is 40.3%. For `Clc1ccc(-c2noc(/C=C\c3ccccc3)n2)cc1`, the growth is 102%.

Consider `CC(=O)OC/C(C)=C\CC(C)COC(C)=O` (stereo not given), for which the growth is 95.1%. In the case of `CCN(CC)c1ccc2nc3ccc(N=Nc4ccc(N(C)C)cc4)cc3[n+](-c3ccccc3)c2c1` it was -70.3% (active).

Take `Cc1ccccc1NC(=O)Oc1ccc(Cl)cc1C(=O)c1ccccc1`: the growth is 90.2%. Regarding `CN(C)c1ccc(O)c2c1CC1CC3C(N(C)C)C(=O)C(C(N)=O)=C(O)C3(O)C(=O)C1=C2O` (stereo not given), the growth is 34.1%.

With `N#C/C(=C\NC(=S)N=Nc1c(O)[nH]c2ccccc12)c1nc2ccccc2s1`, the growth was 92.3%. In the case of `C=C(C)[C@@H]1CC[C@]2(CO)CC[C@]3(C)[C@H](CC[C@@H]4[C@@]5(C)CC[C@H](O)C(C)(C)[C@@H]5CC[C@]43C)[C@@H]12` it was 1.87% (active); in that of `COc1cccc2c1Cc1ccccc1-2`, 101%; in that of `N#Cc1ccc(OC(=O)Nc2c(Cl)cc(Cl)cc2Cl)cc1`, 101%.

`CCOC(=O)c1ccc(NC(=O)Nc2nccs2)cc1`: the growth is 1.86% (active). `CN1CCCN(C(c2ccccc2)c2ccc(Br)cc2)CC1` (stereo not given): the growth was 21.4%.

Consider `COc1cc(CC#N)c([N+](=O)[O-])cc1OC`, for which the growth is 93.5%. In the case of `CC(=O)NCNC(C)=O` it was 104%; in that of `O=c1cc(C(F)(F)F)[nH]c(=S)[nH]1`, 112%; in that of `COc1ccc(C(=O)/C(=N/Nc2ccccc2)c2ccc(OC)cc2)cc1`, 78.5%.

As for `BrCc1cccc(C[P+](c2ccccc2)(c2ccccc2)c2ccccc2)c1`, the growth is 22.2%. In the case of `CCOC(=O)C(C#N)=C1CCN(C)CC1` it was 103%; in that of `COC1OC(CO)C(OC)C(O)C1O` (stereo not given), 106%.

On to `CC(C)=CCC[C@@H](C)[C@H]1CC[C@@]2(C)C3=C(CC[C@]12C)[C@@]1(C)CC[C@H](O)C(C)(C)[C@@H]1CC3`, for which the growth is 108%. As to `CCCCCCCCCCC(=O)CCCCCCCCCC`, the growth was 94.9%. Regarding `Nc1nc(N)nc(N2CCCCC2)n1`, the growth is 106%. As for `COc1cc(-c2ccc(NC(=O)CC(C)=O)c(OC)c2)ccc1NC(=O)CC(C)=O`, the growth was 105%. In the case of `CCN1CCCC(N2c3ccccc3Sc3ccccc32)C1` (stereo not given) it was 90.3%; in that of `C=C(C)COc1ccc(C(C)(C)C)cc1`, 96%; in that of `CC(CC(CCC(=O)O)(c1ccccc1)c1ccccc1)N(C)C` (stereo not given), 97.2%.
